Test [1] relates to Wnt5a (protein binding on small-molecule microarray). The experiment in a line: Wnt5a binders on small-molecule microarray, primary screen, biophysical, 635/667 nm fluorescence (AID 1142).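 Note: fluorescence read at 667 nm with signal to noise per printed feature.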 The note with it: 635 nm fluorescence, higher = more signal.
Test [2] in a line: cell viability in Huh7 cells, primary screen, cytotoxicity control for HCV replication inhibitor project, CellTiter-Glo luminescence, basal, 48 h (AID 1143).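 Note: Huh7 hepatoma cells carrying a hepatitis C replication reporter with no stimulus; test concentration not given here.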 The settings on record: Huh7 HCV replicon, higher = more signal, called active from +8 up or from −8 down.
Test [3] is described as follows: P. aeruginosa biofilm formation inhibitors, primary screen, PAO1 strain, BacTiter-Glo luminescence, LB-PBS (AID 1144). The settings on record: 12 h, higher = more signal.
The nature of test [4]: CREB reporter modulators without forskolin, primary screen, cell-based, PC12, CRE-LacZ reporter, unstimulated (AID 1145). The settings on record: no forskolin, luminescence, 4.5 h, higher = more signal, called active from +8 up or from −8 down.
Test [5] in a line: CREB reporter modulators under forskolin, primary screen, cell-based, PC12, CRE-LacZ reporter, forskolin-stimulated (AID 1146).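 Note: PC12 cells with 6xCRE LacZ reporter stimulated by forskolin 10 µM; beta-galactosidase reporter signal reflecting CREB driven transcription.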 The settings on record: luminescence, 4.5 h, higher = more signal, called active from +8 up or from −8 down.
The target in test [6] is Streptavidin (Streptomyces avidinii) (UniProt P22629). The experiment in a line: streptavidin binders on small-molecule microarray, primary screen, artefact control for SMM compound annotation, biophysical, 635/667 nm fluorescence (AID 1147).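 Note: signal reflects streptavidin binding to arrayed compounds as a control protein.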 The note with it: streptavidin binding, higher = more signal.
Streptavidin (Streptomyces avidinii), sequence (P22629 whole entry, looked up): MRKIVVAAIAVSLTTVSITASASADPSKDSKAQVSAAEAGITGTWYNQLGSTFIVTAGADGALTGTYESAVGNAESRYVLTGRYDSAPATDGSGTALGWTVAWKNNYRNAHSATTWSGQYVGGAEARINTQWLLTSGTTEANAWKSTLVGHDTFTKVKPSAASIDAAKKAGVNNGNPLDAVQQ
A short description of test [7]: small-molecule binders of probe aInhba, primary screen, biochemical, small-molecule microarray, 635/667 nm fluorescence (AID 1148).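 Note: score merges 667nm spot fluorescence with signal-to-noise for antibody binding to printed compounds.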 The note with it: higher = more signal.
In test [8] the target is Torsin-1A (Homo sapiens) (UniProt O14656). The experiment in a line: torsin A binders from cell lysate, primary screen, small-molecule microarray, wild-type, 635/667 nm (AID 1149). The note with it: COS7 hTOR1A-WT lysate, 635 nm fluorescence, higher = more signal.
Torsin-1A (Homo sapiens), sequence (O14656 whole entry, looked up): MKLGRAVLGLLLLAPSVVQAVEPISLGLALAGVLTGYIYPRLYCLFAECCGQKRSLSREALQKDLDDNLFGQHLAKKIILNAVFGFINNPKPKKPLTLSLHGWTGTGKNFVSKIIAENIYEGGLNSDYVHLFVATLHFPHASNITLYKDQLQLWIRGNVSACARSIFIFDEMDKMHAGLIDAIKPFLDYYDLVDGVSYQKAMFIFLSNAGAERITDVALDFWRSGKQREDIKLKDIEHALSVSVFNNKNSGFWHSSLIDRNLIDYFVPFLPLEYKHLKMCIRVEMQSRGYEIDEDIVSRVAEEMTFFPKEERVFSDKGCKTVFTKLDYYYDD
The target is the same in test [9]. The experiment in a line: small-molecule binders of mutant TOR1A in lysate, primary screen, cell lysate, small-molecule microarray, COS7 lysate, 635/667 nm fluorescence (AID 1150).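 Note: score pools 667 nm emission and signal to noise measuring lysate protein binding.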 The note with it: COS7 hTOR1A mutant lysate, 635 nm fluorescence, higher = more signal.
Test [10] deals with Sonic hedgehog protein (Shh). Kind of test: small-molecule binders of Shh protein, primary screen, biochemical, small-molecule microarray, 635/667 nm fluorescence (AID 1151).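 Note: Shh protein binding to compounds spotted on small-molecule microarray slides; score combines spot fluorescence intensity with signal-to-noise across triplicate slides.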 The note with it: small-molecule microarray binding, 635 nm fluorescence; higher = more signal.

Activity calls are given as the source filed them. Unless noted, the rule behind the calls is not given here.

For the molecule `C=CCN1C(=O)[C@@]2(CC=C)N=C(c3ccc(OCCCO)cc3)O[C@H]2c2ccccc21`, the composite z-score in test [1] is 1.39; in test [6], 0.26; in [7], 0.33; in the test with Torsin-1A (Homo sapiens) [8], 0.537; with Torsin-1A (Homo sapiens) [9], 0.658; in [10], 1.47. The z-score is -3.88 (inactive) in test [2], -0.776 (inactive) in test [3], 1.13 (inactive) in test [4] and -2.04 (inactive) in [5].

Take `COc1ccc([Si](C)(C)[C@@H]2[C@@H](CCO)O[C@]3(C(=O)N(Cc4ccc(N(C=O)c5ccccc5)cc4)c4ccccc43)[C@H]2C)cc1`: the composite z-score in test [1] came out at 0.0862; in [6], 0.426; in test [7], 0.106; with Torsin-1A (Homo sapiens) [8] it was 0.164; in the test with Torsin-1A (Homo sapiens) [9], 0.469; in [10], 0.868. For the same molecule, the z-score is -6.2 (inactive) in test [2], 0.00917 (inactive) in [3], 4.55 (inactive) in [4] and 1.03 (inactive) in test [5].

`C=C(COC)/C(=C/C[C@H](OC(C)=O)c1ccc(CO)o1)c1cc(C(=O)OC)ccc1OC`: the composite z-score in test [1] was 0.122; in [6], -0.427; in test [7], -0.154; with Torsin-1A (Homo sapiens) [8], -0.156; in the test with Torsin-1A (Homo sapiens) [9], 0.647; in [10], 0.756. Moreover, the z-score is -3.08 (inactive) in test [2], -0.261 (inactive) in test [3], 1.78 (inactive) in [4] and 1.71 (inactive) in test [5].

As for `O[C@@H](Cc1ccccc1)[C@H]1C2C=CCCC=C2CN1Cc1cccc(Cl)c1` (stereo not given in full), the composite z-score in test [1] is 0.35; in test [6] it was 0.513; in test [7], 0.0173; in the test with Torsin-1A (Homo sapiens) [8] it was 0.739; with Torsin-1A (Homo sapiens) [9], -0.453; in test [10], 1.2. The z-score in test [2] is -1.1 (inactive); in test [3] it was -0.829 (inactive); in [4] it was 3.56 (inactive); in [5] it was 2.78 (inactive).

On to `CN1C=C(C(=O)OCCS(C)(=O)=O)C(C(=O)OCCS(C)(=O)=O)=CC(c2ccc(CO)cc2)=CC1C1CC1` (stereo not given), for which the composite z-score in test [1] was 0.0929; in test [6], -0.0005; in [7], 0.149; in the test with Torsin-1A (Homo sapiens) [8], 0.738; with Torsin-1A (Homo sapiens) [9] it was 0.5; in test [10], 0.457. Further, the z-score in test [2] is -0.95 (inactive); in test [3], 0.706 (inactive); in test [4] it was -0.205 (inactive); in test [5], -0.507 (inactive).

Turning to `C=C(/C(=C/C[C@H](OC(C)=O)c1ccccc1OCCO)c1cnc2ccccc2c1)C(C)C`, the composite z-score is 0.025 in test [1]; 0.533 in test [6]; 0.0543 in [7]; 0.316 with Torsin-1A (Homo sapiens) [8]; 0.0233 with Torsin-1A (Homo sapiens) [9]; 1.09 in test [10]. Also, the z-score in [2] is -1.61 (inactive); in test [3] it was 0.445 (inactive); in [4], 4.98 (inactive); in [5], 1.49 (inactive).

As to `COCCOC(=O)N1C(=O)[C@@]2(c3ccccc31)[C@H](C(=O)N1CCc3cc(OC)c(OC)cc3C1)[C@H]1C(=O)O[C@H](c3ccccc3)[C@H](c3ccccc3)N1[C@@H]2c1ccc(OCCO)cc1`, the composite z-score in [1] came out at 0.146; in [6], 0.547; in test [7], 0.0569; with Torsin-1A (Homo sapiens) [8] it was 0.0657; in the test with Torsin-1A (Homo sapiens) [9] it was 1.21; in test [10], 1.41. Moreover, the z-score in test [2] is -0.704 (inactive); in test [3] it was 0.73 (inactive); in [4], 0.685 (inactive); in [5], -0.653 (inactive).

Turning to `[N-]=[N+]=NCc1ccccc1C[C@]1(C(N)=O)COC(c2ccc(OCCCO)cc2)=N1`, the composite z-score is 0.217 in test [1]; 0.468 in test [6]; 0.189 in test [7]; 0.728 with Torsin-1A (Homo sapiens) [8]; 0.972 with Torsin-1A (Homo sapiens) [9]; -0.584 in test [10]. Also, the z-score was -2.4 (inactive) in [2], -0.602 (inactive) in test [3], -0.585 (inactive) in test [4] and -1.68 (inactive) in test [5].

For `CN(C)C(=O)[C@]1(Cc2ccccc2N=[N+]=[N-])N=C(c2ccc(OCCCO)cc2)O[C@@H]1c1ccccc1N=[N+]=[N-]`, the composite z-score in test [1] was 0.46; in [6] it was 1.41; in [7], -0.0162; in the test with Torsin-1A (Homo sapiens) [8], 1.49; with Torsin-1A (Homo sapiens) [9], 0.799; in test [10], 0.428. Also, the z-score in [2] was -4.48 (inactive); in test [3] it was -0.938 (inactive); in [4], 0.0686 (inactive); in [5], -1 (inactive).

Regarding `CCCCCCc1nc(-c2cc(C)c(OC)c(C)c2)cc2c1[Si](C(C)C)(C(C)C)OC2`, the composite z-score was -0.227 in [1]; 0.0643 in [6]; 0.131 in test [7]; -0.646 in the test with Torsin-1A (Homo sapiens) [8]; -0.384 in the test with Torsin-1A (Homo sapiens) [9]; 0.985 in [10]. Further, the z-score in [2] is -2.72 (inactive); in [3] it was -0.661 (inactive); in test [4] it was -0.0989 (inactive); in test [5], 0.0738 (inactive).

Regarding `COCC(=C=CC[C@@H](O)c1cccc(OCCO)c1)C[C@@H](O)c1ccccn1`, the composite z-score in [1] is 0.0068; in [6], -0.229; in test [7], -0.0403; with Torsin-1A (Homo sapiens) [8], 0.839; in the test with Torsin-1A (Homo sapiens) [9], 0.344; in test [10], 1.29. Further, the z-score is 0.0726 (inactive) in [2], 0.786 (inactive) in test [3], 0.378 (inactive) in test [4] and -1.16 (inactive) in test [5].

For `COCCCNC(=O)[C@@]1(C)c2ccccc2C(=O)N(C(C)C)[C@H]1c1ccc(CO)cc1`, the composite z-score in test [1] was 0.292; in test [6] it was 0.889; in [7], 0.143; with Torsin-1A (Homo sapiens) [8], -0.277; with Torsin-1A (Homo sapiens) [9], 0.776; in test [10], 1.38. In addition, the z-score in test [2] was 0.169 (inactive); in test [3] it was 0.0334 (inactive); in test [4], 0.234 (inactive); in [5], 0.174 (inactive).

Turning to `C=C[C@@H](COC(=O)OC(C)(C)C)N(Cc1ccc(OC)cc1)S(=O)(=O)c1ccc(Br)cc1`, the composite z-score in [1] is 0.0249; in test [6] it was 0.603; in test [7] it was -0.0332; in the test with Torsin-1A (Homo sapiens) [8], 0.604; in the test with Torsin-1A (Homo sapiens) [9], 0.299; in [10], 1.57. The z-score in [2] is -1.75 (inactive); in test [3], 0.551 (inactive); in test [4], 3.04 (inactive); in test [5], 1.88 (inactive).

For the molecule `CO[C@H]1O[C@H](CO)[C@@H](OC(=O)Nc2ccccc2)[C@H](OC(=O)Nc2ccccc2)[C@@H]1OC(=O)Nc1ccccc1`, the composite z-score in [1] was found to be 1.13; in [6], 0.467; in [7] it was 0.347; with Torsin-1A (Homo sapiens) [8], 0.451; with Torsin-1A (Homo sapiens) [9], 0.872; in test [10], 1.48. For the same molecule, the z-score in [2] is -4.73 (inactive); in test [3], -0.309 (inactive); in [4] it was 0.101 (inactive); in [5] it was -0.825 (inactive).

Source of the values: PubChem BioAssay.
